PubChem BioAssay (NCATS)
Inconclusive results are not listed. A number with no mark means an inactive call. Activity calls are given as the source filed them. Unless noted, calls follow the shape of the dose curve; as a rule, active = well fitted curve in the direction sought with a large enough effect; inconclusive = small, poorly fitted or top-dose-only effect, or another doubt; inactive = no such curve, though single readings can be large; an effect the other way counts as inactive or inconclusive.

Columns and labels:
[1] = molecular target: ATP-dependent 6-phosphofructokinase (Trypanosoma brucei brucei) (UniProt O15648); experiment: qHTS Assay to Find Inhibitors of T. brucei phosphofructokinase: hit validation (AID 492961)
Procedure, shortened: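 Luminescence from ADP-Glo reports ADP generated as T. brucei PFK (1.25 nM) phosphorylates 0.5 mM fructose-6-phosphate using 0.1 mM ATP. Reactions ran 45 min at room temperature, pH 8.0.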

[2] = molecular target: Ubiquitin carboxyl-terminal hydrolase 1 (Homo sapiens) (UniProt O94782); experiment: Inhibitors of USP1/UAF1: Pilot qHTS (AID 504865);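 also: rhodamine fluorescence freed from ubiquitin-rhodamine substrate followed over time; top concentration of the series differs between compounds; nearly all actives have a fitted effect of over 35% in size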
Procedure, shortened: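 USP1/UAF1 complex (1nM) preincubated with compound 15 min at room temperature, then Ub-Rho substrate (150nM final) added. Fluorescence read kinetically at 480/540 nm, 6 reads every 60 seconds. Buffer: 50mM HEPES pH 7.8, 0.5mM EDTA, 0.1 mg/ml BSA, 1mM TCEP, 0.01% Tween-20.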

[3] = molecular target: Luciferin 4-monooxygenase (Photinus pyralis) (UniProt P08659); experiment: Biochemical firefly luciferase enzyme assay for NPC (AID 624030);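 also: purified P. pyralis luciferase at 10 nM with luciferin and ATP substrate; nearly all actives have a fitted effect of over 70% in size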
Procedure, shortened: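 Purified P. pyralis luciferase at 10 nM in 50 mM Tris Acetate (final), luminescence read within 5 minutes of enzyme addition to compounds. Activity normalised to PTC124 versus DMSO; concentration-response curves classed by r2, magnitude and activity.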

[4] = S16 Schwann cell viability assay (CellTiter-Glo assay) (AID 624031);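 also: native untransfected S16 rat Schwann cells; nearly all actives have a fitted effect of over 70% in size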
Procedure, shortened: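 Counter-screen for cytotoxicity: parental S16 rat Schwann cells lacking the PMP22 reporters, treated 24 h with compound, viability from cellular ATP by CellTiter-Glo luminescence, normalized to DMSO (0%) and no-cell wells.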

[5] = S16 Schwann cell PMP22 intronic element firefly luciferase assay (AID 624032); also: potency is read from the fitted curve at half-maximal effect; nearly all actives have a fitted effect of over 30% in size
Procedure, shortened: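 Rat S16 Schwann cells stably carrying firefly luciferase driven by a PMP22 intronic element, in 10% FBS, treated 24 h at 37 C. ONE-Glo luminescence normalized to PTC124 control and DMSO (0%); curves classed by r2, magnitude and activity.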

[6] = S16 Schwann cell PMP22 intronic element beta-lactamase assay (AID 624044; calls by dose curve; also: nearly all actives have a fitted effect of over 15% in size); conditions: S16 rat Schwann cells, PMP22 element beta-lactamase FRET, 24 h; ratio activity, negative = inhibition: at 38.3 µM (top of the series)
Procedure, shortened: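 Rat S16 Schwann cells with beta-Lac driven by a PMP22 intronic element, compound-treated 24 h at 37 °C. LiveBLAzer FRET B/G read: 460 nm normalized to potassium clavulanate vs DMSO; 535 nm FRET as viability; concentration-effect curves classified.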

[7] = qHTS profiling for inhibitors of Plasmodium falciparum proliferation (AID 504749); also: potency is read from the fitted curve at half-maximal effect; nearly all actives have a fitted effect of over 60% in size; conditions: P. falciparum in erythrocytes, SYBR Green DNA, 72 h
Procedure, shortened: (§1)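 Readout was DNA-dye fluorescence from lysed cultures, ex 485/em 535 nm. Parasitized red cells had grown 72 h with compound; data scaled between 0.29 uM artemisinin and DMSO wells and corrected using vehicle-only plates.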

3D7 = experiment: as above; conditions: P. falciparum in erythrocytes, SYBR Green DNA, 72 h; series mostly up to 28.7 µM
Procedure, shortened: as §1

7G8 = experiment: as above; conditions: P. falciparum in erythrocytes, SYBR Green DNA, 72 h; series mostly up to 28.7 µM
Procedure, shortened: as §1

AA1029 = experiment: as above; conditions: P. falciparum in erythrocytes, SYBR Green DNA, 72 h; series mostly up to 28.7 µM
Procedure, shortened: as §1

AS120 = experiment: as above; conditions: P. falciparum in erythrocytes, SYBR Green DNA, 72 h; series mostly up to 28.7 µM
Procedure, shortened: as §1

ATS189 = experiment: as above; conditions: P. falciparum in erythrocytes, SYBR Green DNA, 72 h; series mostly up to 28.7 µM
Procedure, shortened: as §1

ATS95 = experiment: as above; conditions: P. falciparum in erythrocytes, SYBR Green DNA, 72 h; series mostly up to 28.7 µM
Procedure, shortened: as §1

C2A = experiment: as above; conditions: P. falciparum in erythrocytes, SYBR Green DNA, 72 h; series mostly up to 28.7 µM
Procedure, shortened: as §1

CP185 = experiment: as above; conditions: P. falciparum in erythrocytes, SYBR Green DNA, 72 h; series mostly up to 28.7 µM
Procedure, shortened: as §1

CP191 = experiment: as above; conditions: P. falciparum in erythrocytes, SYBR Green DNA, 72 h; series mostly up to 28.7 µM
Procedure, shortened: as §1

CP192 = experiment: as above; conditions: P. falciparum in erythrocytes, SYBR Green DNA, 72 h; series mostly up to 28.7 µM
Procedure, shortened: as §1

CP194 = experiment: as above; conditions: P. falciparum in erythrocytes, SYBR Green DNA, 72 h; series mostly up to 28.7 µM
Procedure, shortened: as §1

CP201 = experiment: as above; conditions: P. falciparum in erythrocytes, SYBR Green DNA, 72 h; series mostly up to 28.7 µM
Procedure, shortened: as §1

CP203 = experiment: as above; conditions: P. falciparum in erythrocytes, SYBR Green DNA, 72 h; series mostly up to 28.7 µM
Procedure, shortened: as §1

CP211 = experiment: as above; conditions: P. falciparum in erythrocytes, SYBR Green DNA, 72 h; series mostly up to 28.7 µM
Procedure, shortened: as §1

CP215 = experiment: as above; conditions: P. falciparum in erythrocytes, SYBR Green DNA, 72 h; series mostly up to 28.7 µM
Procedure, shortened: as §1

CP217 = experiment: as above; conditions: P. falciparum in erythrocytes, SYBR Green DNA, 72 h; series mostly up to 28.7 µM
Procedure, shortened: as §1

CP237 = experiment: as above; conditions: P. falciparum in erythrocytes, SYBR Green DNA, 72 h; series mostly up to 28.7 µM
Procedure, shortened: as §1

CP238 = experiment: as above; conditions: P. falciparum in erythrocytes, SYBR Green DNA, 72 h; series mostly up to 28.7 µM
Procedure, shortened: as §1

CP247 = experiment: as above; conditions: P. falciparum in erythrocytes, SYBR Green DNA, 72 h; series mostly up to 28.7 µM
Procedure, shortened: as §1

CP250 = experiment: as above; conditions: P. falciparum in erythrocytes, SYBR Green DNA, 72 h; series mostly up to 28.7 µM
Procedure, shortened: as §1

CP252 = experiment: as above; conditions: P. falciparum in erythrocytes, SYBR Green DNA, 72 h; series mostly up to 28.7 µM
Procedure, shortened: as §1

CP256 = experiment: as above; conditions: P. falciparum in erythrocytes, SYBR Green DNA, 72 h; series mostly up to 28.7 µM
Procedure, shortened: as §1

CP260 = experiment: as above; conditions: P. falciparum in erythrocytes, SYBR Green DNA, 72 h; series mostly up to 28.7 µM
Procedure, shortened: as §1

CP262 = experiment: as above; conditions: P. falciparum in erythrocytes, SYBR Green DNA, 72 h; series mostly up to 28.7 µM
Procedure, shortened: as §1

CP265 = experiment: as above; conditions: P. falciparum in erythrocytes, SYBR Green DNA, 72 h; series mostly up to 28.7 µM
Procedure, shortened: as §1

Sequence of Ubiquitin carboxyl-terminal hydrolase 1 (Homo sapiens) (O94782 whole entry, looked up): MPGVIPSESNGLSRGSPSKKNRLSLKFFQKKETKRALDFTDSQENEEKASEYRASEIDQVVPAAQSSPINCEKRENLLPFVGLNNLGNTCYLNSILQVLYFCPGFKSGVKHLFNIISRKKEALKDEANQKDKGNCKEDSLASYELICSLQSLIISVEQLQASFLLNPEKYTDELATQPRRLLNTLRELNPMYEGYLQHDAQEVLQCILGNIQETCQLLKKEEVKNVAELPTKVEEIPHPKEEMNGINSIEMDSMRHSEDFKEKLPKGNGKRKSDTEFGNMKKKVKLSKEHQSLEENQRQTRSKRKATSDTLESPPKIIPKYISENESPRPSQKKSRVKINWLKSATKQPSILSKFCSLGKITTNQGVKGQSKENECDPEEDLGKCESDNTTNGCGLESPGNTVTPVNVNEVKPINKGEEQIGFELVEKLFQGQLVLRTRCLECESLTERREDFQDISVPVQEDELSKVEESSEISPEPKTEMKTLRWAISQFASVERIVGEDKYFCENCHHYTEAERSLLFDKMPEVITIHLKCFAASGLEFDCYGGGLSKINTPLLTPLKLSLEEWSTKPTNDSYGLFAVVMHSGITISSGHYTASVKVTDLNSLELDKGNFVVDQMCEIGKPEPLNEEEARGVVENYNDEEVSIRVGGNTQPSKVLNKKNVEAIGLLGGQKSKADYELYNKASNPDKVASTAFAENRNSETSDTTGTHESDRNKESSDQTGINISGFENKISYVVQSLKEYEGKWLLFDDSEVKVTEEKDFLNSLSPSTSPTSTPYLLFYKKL
Sequence of Luciferin 4-monooxygenase (Photinus pyralis) (P08659 whole entry, looked up): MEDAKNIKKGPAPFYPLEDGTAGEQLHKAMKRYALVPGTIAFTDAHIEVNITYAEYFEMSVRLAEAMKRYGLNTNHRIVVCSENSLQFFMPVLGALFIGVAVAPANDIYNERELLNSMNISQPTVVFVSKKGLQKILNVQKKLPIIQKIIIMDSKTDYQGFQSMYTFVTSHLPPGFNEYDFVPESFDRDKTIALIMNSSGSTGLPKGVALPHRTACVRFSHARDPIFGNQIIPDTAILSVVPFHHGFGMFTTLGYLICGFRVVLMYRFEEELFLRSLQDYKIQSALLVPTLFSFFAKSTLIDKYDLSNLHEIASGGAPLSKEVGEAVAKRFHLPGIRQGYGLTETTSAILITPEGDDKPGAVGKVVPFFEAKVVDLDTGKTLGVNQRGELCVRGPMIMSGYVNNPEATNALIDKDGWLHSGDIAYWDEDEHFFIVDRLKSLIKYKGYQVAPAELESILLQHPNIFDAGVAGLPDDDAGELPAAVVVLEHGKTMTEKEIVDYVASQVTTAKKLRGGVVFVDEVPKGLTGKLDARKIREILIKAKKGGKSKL
Sequence of ATP-dependent 6-phosphofructokinase (Trypanosoma brucei brucei) (O15648 whole entry, looked up): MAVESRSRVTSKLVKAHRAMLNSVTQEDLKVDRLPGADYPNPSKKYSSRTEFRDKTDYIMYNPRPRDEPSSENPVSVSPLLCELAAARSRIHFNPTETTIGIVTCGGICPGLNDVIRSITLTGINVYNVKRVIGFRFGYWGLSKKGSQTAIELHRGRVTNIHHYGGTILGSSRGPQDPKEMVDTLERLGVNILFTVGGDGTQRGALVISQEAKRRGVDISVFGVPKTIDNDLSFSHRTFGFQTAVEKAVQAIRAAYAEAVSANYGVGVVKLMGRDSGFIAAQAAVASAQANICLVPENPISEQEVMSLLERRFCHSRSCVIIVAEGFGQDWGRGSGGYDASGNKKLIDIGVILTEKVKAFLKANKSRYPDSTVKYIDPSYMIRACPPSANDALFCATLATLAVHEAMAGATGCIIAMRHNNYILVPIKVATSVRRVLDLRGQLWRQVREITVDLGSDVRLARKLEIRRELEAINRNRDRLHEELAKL

## CO[C@H]1OC2O[C@@]3(C)CC[C@H]4[C@H](C)CC[C@@H]([C@H]1C)[C@@]24OO3 (stereo partly drawn)
[1]
  Potency: inactive
[2]
  Potency: inactive
[3]
  Potency: inactive
[4]
  Potency: inactive
[5]
  Potency: 3220 nM (active)
[6]
  Potency: inactive
[7]; parasite line A
  Potency: 25.1 nM (active)
[7]; parasite line B
  Potency: 15.8 nM (active)
3D7
  Potency: 14.1 nM (active)
7G8
  Potency: 2.2 nM (active)
AA1029
  Potency: 31.6 nM (active)
AS120
  Potency: 22.4 nM (active)
ATS189
  Potency: 14.1 nM (active)
ATS95
  Potency: 25.1 nM (active)
C2A
  Potency: 35.5 nM (active)
CP185
  Potency: 31.6 nM (active)
CP191
  Potency: 11.2 nM (active)
CP192
  Potency: 37.9 nM (active)
CP194
  Potency: 60.1 nM (active)
CP201
  Potency: 75.7 nM (active)
CP203
  Potency: 30.1 nM (active)
CP211
  Potency: 75.7 nM (active)
CP215
  Potency: 30.1 nM (active)
CP217
  Potency: 31.6 nM (active)
CP237
  Potency: 15.8 nM (active)
CP238
  Potency: 22.4 nM (active)
CP247
  Potency: 25.1 nM (active)
CP250
  Potency: 63.1 nM (active)
CP252
  Potency: 31.6 nM (active)
CP256
  Potency: 12.6 nM (active)
CP260
  Potency: 14.1 nM (active)
CP262
  Potency: 33.8 nM (active)
CP265
  Potency: 3.2 nM (active)
